Test results taken from PMC5349851, “Combinatorial bZIP dimers display complex DNA-binding specificity landscapes”.

Columns and labels:
Experiment in all cases: SELEX-seq (CSI, HT-SELEX, round 3); SELEX-seq: 1x PBS (10 mM phosphate, 137 mM NaCl, 2.7 mM KCl) pH 7.6, 2.5 mM DTT, 50 ng/ul poly dI-dC, 0.1% BSA, 50 nM biotinylated bZIP (1:3 with partner for heterodimers), 100 nM library, room temperature, 1 h, 3 rounds; high values mean tight binding
Settings in all cases: protein: recombinant;recombinant; copies: 1;1; dsDNA, one strand shown
JUNB;BATF2 = target: T1, JUNB;BATF2 (Homo sapiens;Homo sapiens, UniProt P17275;Q8N1L9 259-332;8-85, |)
T1 sequence 1: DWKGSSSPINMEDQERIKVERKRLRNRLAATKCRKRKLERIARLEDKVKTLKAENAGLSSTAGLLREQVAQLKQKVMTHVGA
T1 sequence 2: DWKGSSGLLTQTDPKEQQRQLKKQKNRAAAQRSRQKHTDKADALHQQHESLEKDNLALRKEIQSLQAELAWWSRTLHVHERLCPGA

JUNB;CREBZF = target: T2, JUNB;CREBZF (Homo sapiens;Homo sapiens, UniProt P17275;Q9NS37 259-332;195-272, |)
T2 sequence 1: T1 sequence 1
T2 sequence 2: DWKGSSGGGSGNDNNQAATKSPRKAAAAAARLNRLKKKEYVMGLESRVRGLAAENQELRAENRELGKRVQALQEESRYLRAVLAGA

BATF;HLF = target: T3, BATF;HLF (Homo sapiens;Homo sapiens, UniProt Q16520;Q16534 17-90;216-293, |)
T3 sequence 1: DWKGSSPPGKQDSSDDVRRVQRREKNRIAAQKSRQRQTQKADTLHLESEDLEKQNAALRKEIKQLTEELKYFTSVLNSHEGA
T3 sequence 2: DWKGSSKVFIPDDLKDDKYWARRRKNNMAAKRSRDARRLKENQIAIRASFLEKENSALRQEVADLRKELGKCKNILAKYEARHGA

BATF;NFIL3 = target: T4, BATF;NFIL3 (Homo sapiens;Homo sapiens, UniProt Q16520;Q16649 17-90;64-134, |)
T4 sequence 1: T3 sequence 1
T4 sequence 2: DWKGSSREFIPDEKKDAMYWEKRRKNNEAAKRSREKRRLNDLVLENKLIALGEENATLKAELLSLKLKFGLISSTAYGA

FOSL1;CEBPE = target: T5, FOSL1;CEBPE (Homo sapiens;Homo sapiens, UniProt P15407;Q15744 96-169;195-267, |)
T5 sequence 1: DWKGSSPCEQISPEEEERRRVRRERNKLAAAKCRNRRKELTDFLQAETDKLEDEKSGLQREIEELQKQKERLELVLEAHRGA
T5 sequence 2: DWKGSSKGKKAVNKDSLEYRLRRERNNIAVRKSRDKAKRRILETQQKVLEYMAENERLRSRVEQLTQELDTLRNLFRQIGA

FOSL1;FOSL1 = target: T6, FOSL1;FOSL1 (Homo sapiens;Homo sapiens, UniProt P15407;P15407 96-169;96-169, |)
T6 sequence 1: T5 sequence 1
T6 sequence 2: T5 sequence 1

FOSL1;NFE2 = target: T7, FOSL1;NFE2 (Homo sapiens;Homo sapiens, UniProt P15407;Q16621 96-169;221-337, |)
T7 sequence 1: T5 sequence 1
T7 sequence 2: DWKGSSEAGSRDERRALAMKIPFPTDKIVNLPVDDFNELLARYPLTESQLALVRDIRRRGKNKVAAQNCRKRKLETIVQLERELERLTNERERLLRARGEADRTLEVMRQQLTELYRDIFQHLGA

FOS;NFE2 = FOS;NFE2 (Homo sapiens;Homo sapiens, UniProt P01100;Q16621 128-201;221-337, |)
FOS;BATF = FOS;BATF (Homo sapiens;Homo sapiens, UniProt P01100;Q16520 128-201;17-90, |)
FOS;FOSL1 = FOS;FOSL1 (Homo sapiens;Homo sapiens, UniProt P01100;P15407 128-201;96-169, |)
FOS;FOSL1, sequence (P01100 other isoform, or with tags, fused parts or gaps |): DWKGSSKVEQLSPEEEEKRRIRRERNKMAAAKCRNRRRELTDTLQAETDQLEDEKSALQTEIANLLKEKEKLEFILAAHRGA

FOS;BATF, sequence (P01100 other isoform, or with tags, fused parts or gaps |, chain 1 of 2, one chain of several): as the sequence (P01100 other isoform, or with tags, fused parts or gaps |) above
FOS;NFE2, sequence (P01100 other isoform, or with tags, fused parts or gaps |): as above

Sequence	binding signal (JUNB;BATF2)	binding signal (JUNB;CREBZF)	binding signal (BATF;HLF)	binding signal (BATF;NFIL3)	binding signal (FOSL1;CEBPE)	binding signal (FOSL1;FOSL1)	binding signal (FOSL1;NFE2)	binding signal (FOS;NFE2)	binding signal (FOS;BATF)	binding signal (FOS;FOSL1)
ATGATGCAAT	0.00121 relative CSI intensity (max = 1)	0.00786 relative CSI intensity (max = 1)	0.179 relative CSI intensity (max = 1)	0.0609 relative CSI intensity (max = 1)	0.0136 relative CSI intensity (max = 1)	0.00963 relative CSI intensity (max = 1)	0.12 relative CSI intensity (max = 1)	0.0393 relative CSI intensity (max = 1)		
CCTGACGTCA	0.0149 relative CSI intensity (max = 1)		0.0974 relative CSI intensity (max = 1)		0.00153 relative CSI intensity (max = 1)	0.0039 relative CSI intensity (max = 1)	0.0335 relative CSI intensity (max = 1)	0.00384 relative CSI intensity (max = 1)	0.0057 relative CSI intensity (max = 1)	
ATGACGGAAT		0.00176 relative CSI intensity (max = 1)					0.0575 relative CSI intensity (max = 1)	0.00162 relative CSI intensity (max = 1)		0.0281 relative CSI intensity (max = 1)
ATGACGTCAT	1 relative CSI intensity (max = 1)	1 relative CSI intensity (max = 1)	0.814 relative CSI intensity (max = 1)	1 relative CSI intensity (max = 1)	0.0518 relative CSI intensity (max = 1)	1 relative CSI intensity (max = 1)	0.466 relative CSI intensity (max = 1)	0.106 relative CSI intensity (max = 1)	1 relative CSI intensity (max = 1)	0.96 relative CSI intensity (max = 1)
ATGACGTAAT	0.0936 relative CSI intensity (max = 1)	0.0382 relative CSI intensity (max = 1)	0.71 relative CSI intensity (max = 1)	0.786 relative CSI intensity (max = 1)	0.00904 relative CSI intensity (max = 1)	0.0331 relative CSI intensity (max = 1)	0.129 relative CSI intensity (max = 1)	0.0286 relative CSI intensity (max = 1)	0.0179 relative CSI intensity (max = 1)	0.0348 relative CSI intensity (max = 1)
ATGACGCAAT	0.00872 relative CSI intensity (max = 1)	0.0122 relative CSI intensity (max = 1)	0.105 relative CSI intensity (max = 1)	0.155 relative CSI intensity (max = 1)	0.0294 relative CSI intensity (max = 1)	0.0097 relative CSI intensity (max = 1)	0.18 relative CSI intensity (max = 1)	0.0862 relative CSI intensity (max = 1)	0.00539 relative CSI intensity (max = 1)	0.0408 relative CSI intensity (max = 1)
